Compound activity deposited in PubChem by several laboratories.
This is a sample that favours compounds with a hit; in the whole collection about 4.3% have one here.
PfHsp40 rescue: rescue of yeast from PfHsp40 toxicity, primary screen, S. cerevisiae, ATP luminescence | 340,000 tested, 0.68% active | S. cerevisiae expressing PfHsp40, growth rescue | AID 504582, 2011 | growth rescue, % at 12.5 µM; in the data active = growth rescue above about 28%, passing the limit was not always enough; inconclusive = no clear call, values can overlap the other calls;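 note: yeast W303a lacking pdr1 and pdr3 grown in galactose medium; growth measured after three days at 30 °C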
MazF activator: activators of E. coli MazEF toxin-antitoxin RNase, primary screen, biochemical, fluorescence, uHTS; Endoribonuclease toxin MazF (Escherichia coli (strain K12)), P0AE70; FAM/BHQ RNA-DNA oligo cleavage fluorescence, 5 h; activation, % at 20 µM; 350,000 tested, 0.32% active; in the data active = activation above about 50%
BoNT A protease: BoNT/A light chain protease inhibitors, primary screen, biochemical, flow cytometry, MLPCN library; Botulinum neurotoxin type A light chain protease (Clostridium botulinum A str. ATCC 3502); multiplex microsphere protease substrate cleavage; inhibition, % at 10 µM; 360,000 tested, 0.17% active; AID 588499, 2011
BoNT-F LC inh: BoNT/F light chain protease inhibitors, primary screen, biochemical, flow cytometry, MLPCN library; Botulinum neurotoxin type F light chain protease (Clostridium botulinum); Multiplex microsphere protease cleavage assay; inhibition, % at 10 µM; 360,000 tested, 0.22% active; in the data active = inhibition above about 35%, passing the limit was not always enough; inconclusive = no clear call, values can overlap the other calls
Anthrax LF inh2: Bacillus anthracis LF protease inhibitors, primary screen, biochemical, multiplex microsphere, MLPCN library; AID 588501, 2011; 360,000 tested, 0.12% active; Lethal factor (Bacillus anthracis), P15917; inhibition, % at 10 µM; multiplex microsphere protease cleavage assay
Target sequence (P15917 whole entry, looked up): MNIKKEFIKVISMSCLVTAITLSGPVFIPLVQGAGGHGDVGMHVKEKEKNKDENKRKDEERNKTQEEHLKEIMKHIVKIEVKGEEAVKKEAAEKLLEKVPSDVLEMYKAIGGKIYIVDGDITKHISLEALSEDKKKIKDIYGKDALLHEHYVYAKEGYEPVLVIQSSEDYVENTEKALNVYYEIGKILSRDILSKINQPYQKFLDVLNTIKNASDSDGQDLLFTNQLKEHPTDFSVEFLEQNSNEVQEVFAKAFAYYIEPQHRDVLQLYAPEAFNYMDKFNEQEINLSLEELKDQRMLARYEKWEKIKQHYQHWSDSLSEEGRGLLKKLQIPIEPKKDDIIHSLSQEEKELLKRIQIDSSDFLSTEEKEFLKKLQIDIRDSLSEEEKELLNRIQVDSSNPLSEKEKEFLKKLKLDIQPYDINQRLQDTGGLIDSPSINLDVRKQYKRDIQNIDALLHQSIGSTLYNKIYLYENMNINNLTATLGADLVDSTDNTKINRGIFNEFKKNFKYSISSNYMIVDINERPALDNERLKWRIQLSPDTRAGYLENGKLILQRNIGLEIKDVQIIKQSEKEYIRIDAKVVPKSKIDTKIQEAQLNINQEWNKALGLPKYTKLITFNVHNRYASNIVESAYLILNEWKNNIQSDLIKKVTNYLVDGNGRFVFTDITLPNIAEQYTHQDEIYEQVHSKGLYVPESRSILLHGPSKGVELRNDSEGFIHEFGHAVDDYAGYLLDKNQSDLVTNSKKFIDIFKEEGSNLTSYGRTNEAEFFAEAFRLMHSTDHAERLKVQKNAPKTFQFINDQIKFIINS
Autofluor counter: flagged as autofluorescent in microsphere protease counterscreen. compound autofluorescence counterscreen, microsphere flow cytometry; stronger effect = higher value. fluorescence intensity (test concentration not listed). 360,000 tested, 3.1% active. AID 624483; in the data active = fluorescence intensity above about 16000; inconclusive = no clear call, values can overlap the other calls
Of the large screens only hits and unclear results are named; the others gave an inactive call. Cut-off read from the data, not from the text of the source, unless noted: active = inhibition above about 30%; inconclusive = no clear call, values can overlap the other calls; inactive = below that.

CCn1nccc1C(=O)Nc1cc(Cl)ccc1Cl	none
Cc1ccccc1NC(=O)c1cccc(N2C(=O)C3C4CCC(C4)C3C2=O)c1 (stereo not drawn)	BoNT A protease inconclusive, Autofluor counter 23697
COCC(C)NC(C(=O)Nc1ccc(C)c(Cl)c1)c1ccccc1 (stereo not drawn)	BoNT A protease inconclusive, Autofluor counter 21763
CC1=NC(Nc2nc(C)c3ccccc3n2)=NC(C)(C)C1	Autofluor counter 24864
O=S(=O)(O)c1cccc2c(N=Nc3ccc(O)c4ncccc34)cccc12	PfHsp40 rescue 93.8
O=C(c1cccs1)N1CCN(CCCc2ccccc2)CC1	Autofluor counter 21596
CCC1(CC)C(=O)NC(=NCCc2c[nH]c3ccccc23)NC1=O	Autofluor counter 17043
CN(CC(=O)O/N=C(\N)c1cccc([N+](=O)[O-])c1)S(=O)(=O)c1ccccc1	Autofluor counter 17118
c1ccc(CSc2ccc(-c3ccccn3)nn2)nc1	PfHsp40 rescue 415.8
Cc1ccc(C(=O)CCC(=O)NNC(=O)c2ccccc2O)cc1	none (no result: BoNT A protease, BoNT-F LC inh, Anthrax LF inh2, Autofluor counter)
O=C(Nc1ccccc1)N1CCNCC1	none
CC(C)CN(C(=O)COC(=O)C1=COCCO1)c1c(N)n(Cc2ccccc2)c(=O)[nH]c1=O	none
Cc1ccc2c(c1)cc1c(=O)n(CC(=O)NCCCc3ccccc3)nc(C)n12	none
N=C1/C(=C/c2cccn2-c2ccc([N+](=O)[O-])cc2)C(=O)N=C2SC=CN12	none
COc1ccc(C(=O)NCc2ccc(N3CCN(C(=O)OC(C)(C)C)CC3)cc2)cc1	Autofluor counter 22812
COc1ccc(CNC(=O)C(c2cccs2)N(C(=O)c2csnn2)C2CC2)cc1 (stereo not drawn)	Autofluor counter 24268
CC(=O)c1ccc(NC(=O)COC(=O)CCC(=O)c2cccs2)cc1	none
CC(C)(C)c1ccc(OCC(=O)Nc2ccc(C(=O)Nc3ccccc3C(=O)O)cc2)cc1	none
Cc1ccc(NS(=O)(=O)c2cccc(C(=O)NCC3CCCO3)c2)cc1 (stereo not drawn)	BoNT A protease inconclusive, BoNT-F LC inh inconclusive, Anthrax LF inh2 inconclusive
CCOC(=O)C1=CCC(c2ccc(C)cc2)N(S(=O)(=O)c2ccc(C)cc2)C1 (stereo not drawn)	none (no result: PfHsp40 rescue, MazF activator)
O=C(NCCCN1CCc2ccccc2C1)Nc1ccc(Cl)cc1	Autofluor counter 22133
CC(C)(C)CC(C)(C)NC1=CC(=O)OC12CCCCC2	none
O=C(Nc1nnc(SCc2ccccc2Cl)s1)C1COc2ccccc2O1 (stereo not drawn)	none
Cc1cc2n(n1)C(c1ccc3c(c1)OCO3)Nc1ccccc1-2 (stereo not drawn)	Autofluor counter 21039
CCOc1cccc(-c2nnc(SCC(=O)Nc3cccc(OC)c3)n2N)c1	Autofluor counter 21734
CC(NC(=S)NC1CCCCC1)c1ccccc1 (stereo not drawn)	none
COc1ccc(C)cc1Nc1n[n+](-c2ccccc2)c(-c2ccc(NC(C)=O)cc2)s1	none
Cc1cccc(NC(=O)c2ccc(N3CCCCC3)c([N+](=O)[O-])c2)n1	BoNT A protease inconclusive, Autofluor counter 24725
Cc1ccc(NC(=O)NCC2CC2(Cl)Cl)cc1 (stereo not drawn)	none
O=C(c1cnn(C(=O)c2cccc(S(=O)(=O)N3CCOCC3)c2)c1)c1ccccc1O	none
Cc1csc2ncc(C(=O)N3CCCc4ccccc43)c(=O)n12	none
O=C(NCCCn1ccnc1)c1cc(-c2ccc3c(c2)OCO3)on1	Autofluor counter 20683
CCOC(=O)c1cc2cc3ccccc3cc2[nH]1	none
NNS(=O)(=O)c1ccc2c(c1)Cc1cc(S(=O)(=O)NN)ccc1-2	MazF activator 154
O=C(CN1CCN(S(=O)(=O)c2ccc(Br)cc2)CC1)N/N=C/c1ccncc1	none
Cc1cc(C(=O)COC(=O)C2=NNC(=O)CC2)c(C)n1-c1cccc(C(F)(F)F)c1	Autofluor counter 17667
O=C(Nc1ccc(Cl)c(Cl)c1)c1ccc(Cn2cc(Cl)cn2)cc1	none
CC(=O)Oc1ccc2cc(-c3nc4ccccc4n3C)c(=O)oc2c1	none
O=c1c2ccccc2cnn1CCOc1cccc(Br)c1	none
CC(=O)c1cccc(S(=O)(=O)Nc2cc(C(F)(F)F)ccc2N2CCOCC2)c1	none
CCn1cnc2cc(NCc3ccc(OC)cc3)ccc21	Autofluor counter 23891
Cc1ccc2[nH]c(C(=O)N3CCN(c4cccc(Cl)c4)CC3)cc2c1	none
COc1cccc(NC(=O)COC(=O)c2c3c(nc4ccccc24)CCC(C)C3)c1 (stereo not drawn)	Autofluor counter 19387
N#Cc1cccc(C(c2nnnn2C2CCCC2)N2CCC(Cc3ccccc3)CC2)c1 (stereo not drawn)	none
CC(C)c1nnc(N2C(=O)C(O)=C(C(=O)c3cccs3)C2c2ccccc2)s1 (stereo not drawn)	MazF activator 172
CCCCc1ccc(-c2csc(/C(C#N)=C\c3ccc(C)o3)n2)cc1	Autofluor counter 22503
O=C(O)c1ccc(COc2c(F)c(F)c(F)c(F)c2F)o1	Autofluor counter 19586
N#CC1(NC(=O)CN2C(=O)NC(Cc3c[nH]c4ccccc34)C2=O)CCCCC1 (stereo not drawn)	none
Cc1ccccc1NC(=O)OCc1cn(-c2ccc(Cl)cc2)nn1	Autofluor counter 22413
CC(=O)CSc1nnc(C(F)(F)F)n1C	none
Nc1c(-c2ccccc2)n[nH]c1-c1ccccc1	BoNT A protease inconclusive, Autofluor counter 23500
Clc1cc2cccnc2c2ncccc12	PfHsp40 rescue 116
C=CCN(CC(=O)NCc1ccc(OC)cc1)C(=O)c1csnn1	none
O=C(Cn1cnc2c(oc3ccccc32)c1=O)N1CCN(c2ccccc2)CC1	none
CC(C)NC(=O)CSCc1c(F)cccc1Cl	Autofluor counter 16724
O=C(O)CSCC(=O)N1CCN(S(=O)(=O)c2cc(Cl)cc(Cl)c2)CC1	BoNT-F LC inh inconclusive
COc1ccc(NC(=O)NCCN2CCc3ccccc3C2)cc1	none
CC1(C(=O)NS(=O)(=O)c2cccc(OC(F)F)c2)CCN1C(=O)CCc1cccs1 (stereo not drawn)	none (no result: PfHsp40 rescue, MazF activator)
Cc1cc2oc(=O)cc(CN3CCN(C/C=C/c4ccccc4)CC3)c2cc1O	Autofluor counter 23462 (no result: MazF activator)
Cc1c(N=C2N=C(NC(=O)Nc3ccc(Cl)cc3)c3ccccc32)c(=O)n(-c2ccccc2)n1C	MazF activator 87.7
O=Cc1c(NCc2ccco2)nc2ccccn2c1=O	none
CCC1(C)OC(c2ccccc2)=C/C(=C/C=C2C(=O)NC(=O)NC2=O)O1 (stereo not drawn)	MazF activator 67
CN(C)S(=O)(=O)c1ccc(S(=O)(=O)Nc2ccc3c(c2)oc2ccccc23)cc1	none
CC1=C(C(=O)OCC2CCCO2)C(c2ccsc2)C2=C(CCCC2=O)N1 (stereo not drawn)	none
Cc1cc2c(cc1S(=O)(=O)N(C)Cc1ccccc1)n(C)c(=O)c(=O)n2C	none
CCC(C)n1c(O)c(C=NCc2cccnc2)c(=O)[nH]c1=S (stereo not drawn)	none (no result: BoNT A protease, BoNT-F LC inh, Anthrax LF inh2, Autofluor counter)
